# Data as given in PubChem BioAssay (NCATS).
# Records with an inconclusive call do not appear. Entries that show only a call come without a potency. Activity calls are given as the source filed them. Calls come from the whole dose curve; as a rule, active = well fitted cell-killing curve with a large enough effect; inconclusive = small, poorly fitted or top-dose-only effect; inactive = flat fitted curve, though single readings scatter.
# Test: qHTS of pediatric cancer cell lines to identify multiple opportunities for drug repurposing: Primary screen for control Hh wild type fibroblast cells (AID 1347106);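 note: a drop in luminescence marks cytotoxicity and a rise apparent proliferation; nearly all actives have a fitted effect of over 55% in size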
# Settings: Hh wild-type fibroblast viability, CellTiter-Glo luminescence, 48 h; series mostly up to 46 µM
# Text: Drug repurposing or repositioning has been offered as a strategy for drug development in oncology programs. This approach has special potential for childhood cancers and other rare or orphan diseases, where the expected return on new drug development has been a disincentive to pharmaceuticals.
# In this project we exploit the poly-pharmacology of drugs to discover new indications via phenotypic screening of a panel of 19 well-characterized cell lines derived from solid tumors seen in children and adolescents. The goal is to identify approved drugs with previously unrecognized anticancer properties that has the potential to reveal new mechanisms and biological processes involved in carcinogenesis or drug resistance. We employed a titration-based paradigm (quantitative high-throughput screening or qHTS), where all compounds were tested at multiple concentrations for their effect on cell viability. Concentration-response curves (CRCs) were derived directly from the primary screen, and both potency and efficacy values were used to identify compounds with robust bioactivity profiles. We screened the NIH Chemical Genomics Center (NCGC) Pharmaceutical Collection (NPC) and Mechanism Interrogation Plate (MIPE) small molecule collections of approved and investigational compounds against these cell lines; and measured metabolically active cells after 48 hours of compound treatment as a proxy for cell viability.
# Assay Submitter: Nathalia J. Martinez, National Center for Advancing Translational Sciences, National Institutes of Health, Rockville, MD, USA; email: natalia.martinez@nih.gov
# [1] Shen, M et al. Quantitative high-throughput phenotypic screening of pediatric cancer cell lines identifies multiple opportunities for drug repurposing. Oncotarget 2017 Dec 19;9(4):4758-4772. PMID 29435139.
# The cells were obtained from University of North Carolina (UNC), Pediatric Preclinical Testing Program (PPT), and Coriell Institute (CI).
# qHTS cell viability assay:
# Cells were assayed in growth media at a density of 500-1,000 cells/well. Five microliters of cells were dispensed into 1,536-well, white, solid-bottom, TC-treated plates (Greiner Bio One) using a multidrop dispenser and incubated at 37 degrees C, 5% CO2, under a humidified atmosphere for 5 hours. Twenty-three nanoliters of compounds and controls (neutral control DMSO or positive control bortezomib at final concentration of 2.3 µM) were subsequently transferred by Kalypsys pintool. For primary screens, the MIPE collection was tested at 11-point dilutions (final concentrations range from 0.78 nM to 46 µM) and the NPC collection at 8-point dilutions (final concentrations range from 0.59 nM to 46 µM). Compounds tested in follow-up screens were assayed at 11-point dilutions. Cells were incubated for 48 hours, followed by addition of 3 µL of CellTiter-Glo (Promega). After a 15 min incubation at room temperature, samples were analyzed for luminescence intensity using a ViewLux High-throughput CCD imager equipped with clear filters.
row,Compound,Potency
1,C/C(=C1\CCOC(=O)S1)N(C=O)Cc1cnc(C)nc1N,inactive
2,CC(=O)N1CCN(c2ccc(O)cc2)CC1,inactive
3,CC1c2ccccc2CN1NC(=O)c1ccc(Cl)c(S(N)(=O)=O)c1 (stereo not given),inactive
4,CN(C)CCN(Cc1ccsc1)c1ccccn1,inactive
5,Nc1nnnn1-c1ccccc1,inactive
6,CCOC(=O)c1cc(=O)c2c(OCC(COc3cccc4oc(C(=O)OCC)cc(=O)c34)OC(=O)[C@@H](N)CCCCN)cccc2o1,inactive
7,N#CSCC(=O)O,inactive
8,Nc1nc2ccccc2n1Cc1ccc(F)cc1,inactive
9,COc1cc(C(=O)OC(COCCC(C)C)CN2CCOCC2)cc(OC)c1OC (stereo not given),inactive
10,O=C(O)CCCC[P+](c1ccccc1)(c1ccccc1)c1ccccc1,inactive
11,CC(C)C(=O)Nc1cccc(C2CN3CCSC3=N2)c1 (stereo not given),inactive
12,CCCC(=O)O[C@]1(C(=O)CC)CC[C@H]2[C@@H]3CCC4=CC(=O)CC[C@]4(C)[C@H]3[C@@H](O)C[C@@]21C,inactive
13,C#Cc1ccc(-c2ccccc2F)cc1,inactive
14,Oc1ccc(CCNCCCCCCNCCc2ccccc2)cc1O,inactive
15,CO/N=C(/C(=O)N[C@@H]1C(=O)N2C(C(=O)[O-])=C(C[n+]3ccn4ncccc43)CS[C@H]12)c1nsc(N)n1,inactive
16,CCC(=O)O[C@]1(C(=O)COC)[C@@H](C)C[C@H]2[C@@H]3CCC4=CC(=O)C=C[C@]4(C)C3(F)[C@@H](O)C[C@@]21C (stereo not given in full),inactive
17,CC(=O)OCC[N+](C)(C)C,inactive
18,COc1cc2c(cc1OC)C(=O)CC2,inactive
19,Cc1cc(OCCOCC[N+](C)(C)Cc2ccccc2)ccc1C(C)(C)CC(C)(C)C,inactive
20,O=C(O)c1ccccc1S,inactive

row,Compound,Potency
1,OC[C@]1(O)OC[C@@H](O)[C@H](O)[C@@H]1O,inactive
2,CN(CC1(C)CCCO1)S(=O)(=O)c1ccc(Cl)c(S(N)(=O)=O)c1 (stereo not given),inactive
3,CCCC(=O)Nc1ccc(O)c(C(C)=O)c1,inactive
4,CO[C@@H]1[C@@H](O[C@@H]2O[C@H](C)[C@@H](O[C@H]3C[C@@](C)(O)[C@@H](O)[C@H](C)O3)[C@H](N(C)C)[C@H]2O)[C@@H](CC=O)C[C@@H](C)[C@@H](O[C@@H]2CC[C@H](N(C)C)[C@@H](C)O2)/C=C/C=C/C[C@@H](C)OC(=O)C[C@H]1OC(C)=O,inactive
5,O=C1OC2(c3ccccc31)c1cc(I)c(O)c(I)c1Oc1c2cc(I)c(O)c1I,inactive
6,CC(=O)O[C@H]1CC[C@@]2(C)C(=CC[C@@H]3[C@@H]2CC[C@]2(C)C(C(C)=O)=CC[C@@H]32)C1,inactive
7,CN(C)CCCOC1(Cc2ccccc2)CCCCCC1,inactive
8,CCC(C(=O)NC(=O)NC(C)=O)c1ccccc1 (stereo not given),inactive
9,CCO[C@H](Cc1ccc(OCCc2ccc(OS(C)(=O)=O)cc2)cc1)C(=O)O,inactive
10,CC(=O)c1cc2ccccc2s1,inactive
11,CN(C)C(=O)CNC(=O)Cc1ccccc1,inactive
12,CC(=O)O[C@@H]1CC2C3CCc4cc(OC(=O)c5ccccc5)ccc4C3CCC2(C)[C@H]1OC(C)=O (stereo not given in full),inactive
13,CC(C)C(=O)OCc1cccc(OC(=O)[C@@H]2N3C(=O)[C@@H](NC(=O)Cc4ccccc4)[C@H]3SC2(C)C)c1,inactive
14,CC[N+]1(CC)CCC(=C(c2ccccc2)c2ccccc2)C1C (stereo not given),inactive
15,CC[C@@]1(O)C(=O)OCc2c1cc1n(c2=O)Cc2c-1nc1ccccc1c2/C=N/OC(C)(C)C,inactive
16,Nc1ccc(C(=O)OCC(O)CO)cc1 (stereo not given),inactive
17,COc1ccccc1N1CCN(CC(O)COc2cc(OC)c(OC)c(OC)c2)CC1 (stereo not given),inactive
18,COC(=O)c1ccc(NC(C)=O)cc1OC,inactive
19,Cc1cc(C(C)(C)C)c(O)c(C(C)(C)C)c1,inactive
20,C[C@@H]1C[C@H]2[C@@H]3CCC4=CC(=O)C=C[C@]4(C)[C@@]3(F)[C@@H](O)C[C@]2(C)[C@@]1(O)C(=O)COC(=O)c1ccncc1,inactive
